For some of these results: Measured potencies and affinities stand elsewhere. Records with an inconclusive call do not appear. The list shows a part of the results. Calls of active or inactive are those of the source. Unless noted, how the calls were made is not given here.
What was measured:
[1] = cytotoxicity in PAX8-dependent RMG-1 cells, dose response, cell-based, cherry-pick (AID 687029;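 active means signal drop whose fitted half-maximal concentration is at most twice the top valid dose, in every test run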;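 further: cells exposed to compound for 96 hours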)
[2] = cytotoxicity in IOSE-T80 ovarian epithelial cells, dose response, selectivity assay for PAX8 inhibitor project, cell-based, cherry-pick (AID 687032;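 active means fitted half-maximal concentration for viability loss no higher than twice the top valid dose, in every repeat run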;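 further: cells exposed to compound for 96 h before reading; 0% = neutral control wells and -100% = 2 µM mitoxantrone kill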)
[3] = non-specific cell cytotoxicity, dose response, cytotoxicity control for PAX8 inhibitor project, plate reader, dry powder samples (AID 743021)
[4] = A2780 ovarian cancer cell cytotoxicity, dose response, cytotoxicity control, plate reader, dry powder samples (AID 743046);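 further: 0% = neutral control wells and -100% = cytotoxic reference compound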
[5] = IGROV1 ovarian cancer cell cytotoxicity, dose response, PAX8 inhibitor project, plate reader, dry powder samples (AID 743043);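 further: more negative means fewer viable cells or more cytotoxicity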
[6] = IOSE-T80 ovarian epithelial cell cytotoxicity, dose response, cytotoxicity control for PAX8 inhibitor project, plate reader, dry powder samples (AID 743045);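 further: 0% = neutral control median and -100% = positive control median; more negative values mean more cell killing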
[7] = cytotoxicity in OVCAR8 ovarian cancer cells, dose response, PAX8 project, cell-based, plate reader, dry powder samples (AID 743197)
[8] = A549 cell cytotoxicity, dose response, cytotoxicity control, plate reader, cherry-pick, antagonist series (AID 743412);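 further: 0% = neutral control wells and -100% = positive control wells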
[9] = HepG2 cell cytotoxicity, dose response, cytotoxicity control, plate reader, cherry-pick, antagonist series (AID 743416);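 further: 0% = neutral control wells and -100% = positive control wells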
[10] = DNA binders by acridine orange displacement, dose response, counter-screen for EWS/Fli inhibitor project, biochemical, fluorescence polarization, cherry-pick (AID 720586;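 active means fitted curve reaches a 35% signal fall AC35 below twice the sample's top valid tested dose, actives reach about 48 µM in these data; inactive means the rest, including activity in the rising direction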;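 further: 0% = neutral control median and -100% = 10 µM mitoxantrone control median; lower polarization ratio signals compound binding to DNA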)
[11] = molecular target: Melanocortin receptor 4 (Homo sapiens) (UniProt P32245); assay: MC4R antagonists, dose response, counter-screen for LGR2 antagonist project, cell-based, plate reader, cherry pick (AID 743444)
[12] = NIH:OVCAR-3 ovarian cancer cell cytotoxicity, dose response, PAX8 inhibitor project, plate reader, dry powder samples (AID 743044); details: max activity: at 35 µM, hits give low values unless noted
[13] = inhibitors of CMV-promoter luciferase reporter, dose response, counter-screen for Pax8 inhibitor project, cell-based, HEK293, luminescence, dry powder (AID 743020;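 active means signal-lowering compounds whose fitted half-maximal concentration is at or below twice the top tested dose in every run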;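 further: HEK293 cells stably expressing the CMV luciferase reporter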)

COc1ccc(S(=O)(=O)N(C)C[C@@H]2Oc3ccc(NC(=O)Nc4ccc(C(F)(F)F)cc4)cc3CC(=O)N([C@H](C)CO)C[C@@H]2C)cc1
inactive: outcome [1] | outcome [2] | outcome [3] | activity change, negative = cytotoxicity [4] -15.3% [at 8 µM]

COc1ccc(S(=O)(=O)N(C)C[C@@H]2OCCCC[C@H](C)Oc3ccc(NS(=O)(=O)c4ccc(Cl)cc4)cc3C(=O)N([C@H](C)CO)C[C@@H]2C)cc1
inactive: outcome [1] | outcome [2] | outcome [5] | outcome [6] | outcome [4] | outcome [7]

COc1ccc(NC(=O)Nc2ccc3c(c2)C(=O)N([C@H](C)CO)C[C@H](C)[C@H](CN(C)Cc2ccc(C(F)(F)F)cc2)OCCCC[C@H](C)O3)cc1
inactive: outcome [1] | outcome [2] | outcome [6] | outcome [4]

C[C@H](CO)N1C[C@H](C)[C@@H](CN(C)Cc2ccc(C(F)(F)F)cc2)Oc2ccc(NS(=O)(=O)c3ccc(Cl)cc3)cc2CC1=O
inactive: outcome [1] | outcome [2] | outcome [6] | outcome [4]

COc1cccc(C#Cc2ccc([C@H]3[C@@H](CO)N(C(=O)c4ccccn4)[C@H]3C#N)cc2)c1
inactive: outcome [1] | outcome [2] | outcome [6] | outcome [4]

C[C@H]1CCCCO[C@H](CN(C)S(=O)(=O)c2ccccc2)[C@@H](C)CN([C@@H](C)CO)C(=O)c2cc(NS(=O)(=O)c3ccc(Cl)cc3)ccc2O1
inactive: outcome [1] | outcome [2] | outcome [5] | outcome [6]

Cc1ccc(S(=O)(=O)Nc2ccc3c(c2)C(=O)N([C@H](C)CO)C[C@@H](C)[C@H](CN(C)Cc2ccc(C(F)(F)F)cc2)OCCCC[C@H](C)O3)cc1
inactive: outcome [1] | outcome [2] | outcome [6]

Nc1ccc(-c2nc3ccc(C(=O)O)cc3s2)cc1
inactive: outcome [1] | outcome [2] | outcome [8] | outcome [9]

COc1ccccc1C#Cc1ccc([C@H]2[C@H](C#N)N(C(=O)C3CC3)[C@H]2CO)cc1
inactive: outcome [1] | outcome [2] | outcome [5] | outcome [6]

Cc1ccc(S(=O)(=O)Nc2ccc3c(c2)C(=O)N([C@H](C)CO)C[C@@H](C)[C@@H](CN(C)Cc2ccc(C(F)(F)F)cc2)OCCCC[C@H](C)O3)cc1
inactive: outcome [1] | outcome [2] | outcome [3] | outcome [6] | outcome [7]

Cn1nnnc1Sc1ncnc2scc(-c3cccc(Br)c3)c12
inactive: outcome [1] | outcome [2] | outcome [3] | outcome [9]

N#C[C@H]1[C@H](c2ccc(C#Cc3ccccc3F)cc2)[C@H](CO)N1C(=O)C1CCC1
inactive: outcome [1] | outcome [2] | outcome [5] | outcome [6] | outcome [4] | outcome [7]

NS(=O)(=O)c1ccc(CCN2C(=O)/C(=C\c3ccc(Cl)cc3)SC2=S)cc1
inactive: outcome [1] | outcome [2] | outcome [3] | outcome [4]

Oc1c(Cl)cc(Cl)c(Cl)c1Cc1c(O)c(Cl)cc(Cl)c1Cl
inactive: outcome [1] | AC35 [10] | outcome [3]

O=C(Nc1cccc(C(=O)O)c1)Nc1ccc2c(c1)OCO2
inactive: outcome [1] | outcome [2] | outcome [3] | outcome [8] | outcome [9]

COc1cccc(C#Cc2ccc([C@H]3[C@@H](CO)N(C(=O)C4CCCCC4)[C@H]3C#N)cc2)c1
inactive: outcome [1] | outcome [2] | outcome [5] | outcome [6] | outcome [7]

O=C1CN(S(=O)(=O)Cc2ccccc2)C[C@H]2[C@H](c3ccc(C#Cc4ccc(F)cc4)cc3)[C@H](CO)N12
inactive: outcome [1] | outcome [2] | outcome [5] | outcome [6] | outcome [4] | outcome [7]

COc1cccc(-c2ccc(C3[C@@H]4CN(C(=O)C5CC5)C[C@H]3N4)cc2)c1 (some centres not stated)
inactive: outcome [1] | outcome [2] | outcome [3] | outcome [6] | outcome [4] | outcome [8] | outcome [9] | outcome [11]

COc1ccc(CN(C)C[C@@H]2OCCCC[C@H](C)Oc3ccc(NC(=O)Nc4ccc(C(F)(F)F)cc4)cc3C(=O)N([C@@H](C)CO)C[C@H]2C)cc1
inactive: outcome [1] | outcome [2] | outcome [5] | outcome [6]

COc1ccc(NC(=O)N2CCCCN3[C@H](C2)[C@@H](c2ccc(C#Cc4ccccc4)cc2)[C@@H]3CO)cc1
inactive: outcome [1] | outcome [2] | outcome [5] | outcome [6] | outcome [4]

COc1ccccc1S(=O)(=O)N(C)C[C@H]1Oc2cc(C#CCC3CCCC3)ccc2S(=O)(=O)N([C@@H](C)CO)C[C@H]1C
inactive: outcome [1] | outcome [2] | outcome [5] | max activity [12] 9.23% [at 16 µM, hits give low values] | outcome [6] | outcome [4] | outcome [7]

CCCCCCCCn1c2c(c(=N)c3c1CCC3)CCCC2
inactive: outcome [1] | AC35 [10] | outcome [13] | outcome [3]

N#C[C@@H]1[C@@H](c2ccc(C#Cc3ccccc3F)cc2)[C@H](CO)N1C(=O)C1CCCCC1
inactive: outcome [1] | outcome [2] | outcome [3] | outcome [4]

C[C@@H]1CCCCO[C@@H](CN(C)S(=O)(=O)c2ccccc2)[C@H](C)CN([C@H](C)CO)C(=O)c2cc(NC(=O)Nc3ccc(C(F)(F)F)cc3)ccc2O1
inactive: outcome [1] | outcome [2] | outcome [6] | outcome [4] | outcome [7]

O=C(C[C@@H]1C[C@@H]2c3cc(NS(=O)(=O)c4ccc(F)cc4)ccc3O[C@@H]2[C@@H](CO)O1)NCc1ccc(Oc2ccccc2)cc1
inactive: outcome [1] | outcome [2] | outcome [5] | outcome [6]

O=C(C[C@H]1C[C@@H]2c3cc(NS(=O)(=O)c4ccc(F)cc4)ccc3O[C@@H]2[C@@H](CO)O1)N1CCc2ccccc2C1
inactive: outcome [1] | outcome [2] | outcome [5] | outcome [6] | outcome [4]

C[C@@H]1CN([C@@H](C)CO)C(=O)Cc2cc(NC(=O)Cc3ccccc3)ccc2O[C@H]1CN(C)Cc1ccc(-c2ccccc2)cc1
inactive: outcome [1] | outcome [2] | outcome [5] | max activity [12] -33% | outcome [6] | outcome [4] | outcome [7]

C[C@@H]1CN([C@H](C)CO)C(=O)c2cc(NS(=O)(=O)c3ccccc3)ccc2O[C@@H](C)CCCCO[C@H]1CN(C)Cc1ccc(C(F)(F)F)cc1
inactive: outcome [1] | outcome [2] | outcome [3] | outcome [4]

C[C@H](CO)N1C[C@H](C)[C@@H](CN(C)Cc2ccc(C(F)(F)F)cc2)OCCCC[C@H](C)Oc2ccc(NS(=O)(=O)c3ccc(F)cc3)cc2C1=O
inactive: outcome [1] | outcome [2] | outcome [6] | outcome [7]

CC(=O)c1sc(NC(=O)CCS(=O)(=O)c2ccc(Cl)cc2)nc1C
inactive: outcome [1] | outcome [13] | outcome [3]

COc1cccc(/C=N/Nc2nc(Nc3ccc([N+](=O)[O-])cc3)nc(N3CCCC3)n2)c1O
inactive: outcome [1] | outcome [13]

Cc1ccc(S(=O)(=O)c2ncccc2[N+](=O)[O-])cc1
inactive: outcome [1] | outcome [13]

COc1ccccc1N(C(C)=O)C1=C(Cl)C(=O)c2ccccc2C1=O
inactive: outcome [1] | outcome [13]

Cc1ccc(C(=O)Nc2cnc3ccccc3c2)cc1
inactive: outcome [1] | outcome [13]

C(=N\Nc1nc2ccccc2s1)/c1ccccn1
inactive: outcome [1] | outcome [13]

COc1ccc(Oc2ccc(/C=C/C(=O)c3cccc(OC)c3)cc2[N+](=O)[O-])cc1
inactive: outcome [1] | outcome [13]

COc1ccc(CN(C)C[C@H]2OCCCC[C@H](C)Oc3ccc(NC(=O)Nc4ccc(C(F)(F)F)cc4)cc3C(=O)N([C@@H](C)CO)C[C@H]2C)cc1
inactive: outcome [1] | outcome [13]

CS(=O)(=O)c1ccc(C(=O)OCC(=O)NCc2cccs2)cc1[N+](=O)[O-]
inactive: outcome [1] | outcome [13]

O=C(NCCc1ccccc1)C(c1cccs1)N(C(=O)CCl)c1ccc(Cl)cc1 (configuration not stated)
inactive: outcome [1] | outcome [13]

O=[N+]([O-])c1c(Nc2cccc(O)c2)cc(Cl)c2nonc12
inactive: outcome [1] | outcome [13]

CCOc1ccc(NC(=O)Nc2cccc(C(=O)O)c2)cc1
inactive: outcome [1] | outcome [13]

CC(C)c1ccc(-c2nc3ccccc3s2)cc1
inactive: outcome [1] | outcome [13]

O=C(Nc1ccccc1)Nc1cc(OCC(F)(F)F)cc(OCC(F)(F)F)c1
inactive: outcome [1] | outcome [13] | outcome [3]

C#CC(=O)N(c1ccc(OC)cc1OC)C(C(=O)NC1CCCC1)c1cccs1 (configuration not stated)
inactive: outcome [1] | outcome [13]

COC(=O)C1=C(C)N(Cc2ccc(C(F)(F)F)cc2)C(=NCc2ccccc2)NC1c1cccc(F)c1 (configuration not stated)
inactive: outcome [1] | outcome [13]

CC(=O)N(C1=C(Cl)C(=O)c2ccccc2C1=O)C1CCCCC1
inactive: outcome [1] | outcome [13]

COc1ccc(/C=C2\CN(Cc3ccccc3)C/C(=C\c3ccc(OC)cc3OC)C2=O)c(OC)c1
inactive: outcome [1] | outcome [13]

COc1cccc(N2CCN(c3ncnc4c3cnn4-c3ccc(C)cc3C)CC2)c1
inactive: outcome [1] | outcome [13]

O=C(CCl)N=c1sccn1Cc1ccc(Cl)cc1Cl
inactive: outcome [1] | outcome [13]

N#Cc1nc(NCC(F)F)nc(Nc2cc(F)cc(F)c2)n1
inactive: outcome [1] | outcome [13] | outcome [3]

CCOC(=O)c1c2c(n(Cc3ccccc3)c1C)C(=O)C(=O)c1ccccc1-2
inactive: outcome [1] | outcome [13]

OC(c1cc(-c2ccc(C(F)(F)F)cc2)nc(C(F)(F)F)c1)C1CCCCN1 (configuration not stated)
inactive: outcome [1] | outcome [13]

NC1=C(Cl)C(=O)c2ccc(S(N)(=O)=O)cc2C1=O
inactive: outcome [1] | outcome [13]

From PubChem BioAssay
